PubChem BioAssay AID1029 (Sanford-Burnham Center for Chemical Genomics, 2008)
Hit rate of the full screen: of about 110,000 compounds, about 80 (0.07%) were called active.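 Rule for the calls: active = inhibition above the mean of the plate negative controls plus 5 SD (cut at about 13% in these data); inactive = the rest.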 Shown is part of a subset that was picked to be rich in actives.

assay: inhibitors of macrophage phagocytosis, primary screen, imaging, J774A.1 cells, IgG beads (AID 1029); details: J774A.1 macrophage IgG-bead phagocytosis, at 5 µM, active compounds read high;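 note: phagocytic index as fraction of beads internalized from green versus red external bead signal; plate controls were DMSO negative control for no effect and cytochalasin-D positive control for full effect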

inhibition, inactive:
COCCCNC(=S)NC(=O)c1ccccc1 -6.86%
COc1cc2c(cc1OC)C(Nc1ccc(S(N)(=O)=O)cc1)=NC(C)(C)C2 -2.77%
CCC(NC(=O)c1ccccc1NC(=O)c1ccccc1)C(=O)NNC(=O)CSc1nc2ccccc2o1 (centres undefined) -1.59%
Cc1scc(C(=O)NNC(=S)NCc2ccccc2)c1C -4.2%
O=C(Nc1ccccc1Cc1ccccc1)c1ccc2c(c1)SC1=NS(=O)(=O)CCN12 -3.83%
Cc1ccc(CN2C(=O)N/C(=C/c3cc(C)n(-c4ccccn4)c3C)C2=O)cc1 -12.6%
COc1cc(C2C(N3C(=O)c4ccccc4C3=O)C(=O)N2c2ccc(C)c(C)c2)cc(OC)c1OC (centres undefined) -9.54%
COc1ccc(C(=O)COC(=O)c2ccc3ccccc3n2)cc1 -5.54%
CN(C)C(CNC(=O)c1ccc(S(=O)(=O)NCc2ccco2)cc1)c1ccccc1 (centres undefined) -2.95%
CCCCN(CC)C(=S)Nc1ccc2nc3n(c(=O)c2c1)CCCCC3 -7.14%
O=c1cc(CSc2ccccn2)nc(N2CCN(c3ccccc3)CC2)[nH]1 -1.3%
COc1ccc(C/C(C)=N/NC(=O)c2cc(C)oc2C)cc1 -3.05%
CC1=C[C@H]2Cc3cc(C)cc(C)c3S(=O)(=O)[C@@H]2C=C1 -2.51%
COc1cccc(NC(=S)NCc2ccco2)c1 -4.01%
CO/N=C(\N)c1ccc([N+](=O)[O-])cc1 -3.92%
CCCC/S(C)=N/S(=O)(=O)c1ccc(C)cc1 (centres undefined) -3.8%
Cc1ccc(NC(=O)CC2S/C(=N/N=C3\CCCc4ccccc43)NC2=O)cc1 (centres undefined) -6.09%
COc1ccc(C)cc1NC(=O)C(OC(=O)c1cccc(S(=O)(=O)N(C)c2ccccc2)c1)c1ccccc1 (centres undefined) -5.86%
O=C(CNS(=O)(=O)c1ccccc1)NCC(=O)OCc1ccccc1F -3.58%
CCOC(=O)/C(=N\Nc1cc(Cl)ccc1Cl)N1CCN(C)CC1 -4.83%
COc1ccccc1OCc1ccc(C(=O)N2CCN(C)CC2)o1 0.11%
Cc1c(Cl)c([N+](=O)[O-])nn1CCCC(=O)Nc1cc(Cl)ccc1Cl -3.17%
CCOc1ccccc1N1CCN(C(=S)Nc2ccc(S(N)(=O)=O)cc2)CC1 -1.85%
O=C(O)c1cccc(N2C(=O)Nc3ccccc3N2O)c1 -9.86%
COC(=O)c1ccccc1NS(=O)(=O)c1ccc2[nH]c(=O)[nH]c2c1 -2.75%
COC(C(=O)NCc1ccccc1C)c1ccccc1 (centres undefined) -6.05%
COC(=O)/C(=C1\Oc2ccc(C(C)(C)C)cc2S1)C(F)(F)F 7.86%
O=[N+]([O-])c1cccc(C2=NCCS2)c1 0.05%
O=C(c1cccs1)n1nc(NCc2ccccc2)nc1NCc1ccccc1 -7.68%
Cc1ccc(-n2[nH]c(C)c(/C=N/NC(=O)c3cccc([N+](=O)[O-])c3)c2=O)cc1C -4.72%
NC(=O)Nc1ccccc1C(=O)NCCc1ccccc1 2.64%
CCc1ccc(-c2cc(C(=O)NN3CCN(C)CC3)c3ccccc3n2)cc1 -2.84%
O=C(CN1C(=O)/C(=C\c2ccccc2F)SC1=S)Nc1nc2ccccc2s1 -11.3%
CC(CC(=O)N1CCN(c2ccccc2)CC1)c1ccccc1 (centres undefined) -3.13%
Cc1ccc(C2=NN(C(=O)CSc3nc(N)cc(N)n3)C(c3ccco3)C2)cc1 (centres undefined) -1.98%
O=C(CN1CCc2ccccc21)NC(c1ccccc1)c1ccccc1 -5.11%
CCNS(=O)(=O)c1ccc(NC(=O)c2cncc(Br)c2)cc1 -7.43%
COc1ccc(N2C(=O)C(O)C2c2ccc(C)cc2)cc1 (centres undefined) -1.93%
CC(C)C(=O)Nc1ccc(C(=O)NNC(=O)c2cccs2)cc1 -0.44%
Cc1nn(Cc2ccc(F)cc2)c(C)c1NC(=O)c1cccnc1Cl -2.17%
CC(=O)Nc1ccc(/C(C)=N/NC(=O)CN(c2ccccc2Br)S(C)(=O)=O)cc1 -1.53%
CCC1CCCCN1C(=S)Nc1ccc(C(C)=O)cc1 (centres undefined) -9.4%
COCC(=O)Nc1cc(C(=O)OC)cc(C(=O)OC)c1 -2.4%
COc1ccc2nc(Nc3nc(-c4cc5ccccc5oc4=O)cs3)sc2c1 0.77%
COCCNc1cc(NCCOC)c([N+](=O)[O-])cc1[N+](=O)[O-] -0.9%
COc1ccc(C(=O)CSc2nnc(NC(=O)C3CC(=O)N(c4cccc(OC)c4)C3)s2)cc1 (centres undefined) 6.45%
CN(C)CCNC(=O)/C(=C/c1cccc([N+](=O)[O-])c1)NC(=O)c1ccccc1 -4.59%
Cc1ccc(NC(=O)COC(=O)CCc2nc3ccccc3n2-c2ccccc2)c(C)c1 -9.97%
O=[N+]([O-])c1ccc(NCCCO)c(C(F)(F)F)c1 -3.18%
CCc1c(C)nc(N2CCN(Cc3ccccc3)CC2)[nH]c1=O -1.2%
COc1cc(C(=O)NNC(=O)c2ccc(S(=O)(=O)N3CCCCC3)cc2)cc(OC)c1OC -4.43%
CCCCCNC(=O)c1cccnc1SCC(=O)Nc1ccccc1OC -7.81%
CC(C)(C)C1CCC(=NNC(=O)c2cc(-c3ccccc3)n[nH]2)CC1 (centres undefined) 0.48%
CC(=O)Nc1cccc(/C(C)=N/NC(=O)c2c(-c3ccccc3Cl)noc2C)c1 -2.62%
S=C(NCc1ccc(Cl)cc1)NC1CCCCC1 -3.92%
Cc1cccc(NC(=S)N(CCN(C)C)C(C)c2ccco2)c1 (centres undefined) -6.2%
C=CCn1c(CCNC(=O)c2cccs2)n[nH]c1=S -0.81%
COc1cc2c(cc1/C=C1/NC(=O)N(c3ccccc3)C1=O)OCO2 -3.27%
CCOc1ccc(Oc2nc(C)cc(OC)n2)nn1 -0.15%
O=C(N/N=C/c1ccc2c(c1)OCO2)c1ccc(Cn2cc([N+](=O)[O-])cn2)o1 -3.46%
C=CCn1c(SCc2ccc(Cl)c(Cl)c2)nnc1C(CO)NC(=O)c1ccc(OC)cc1 (centres undefined) -2.58%
COc1ccc(NC(C(=O)Nc2cccc(C(C)=O)c2)c2ccccc2)cc1 (centres undefined) -15.7%
CN(C)c1ccc(/C=N/NC(=O)c2ccc(Cn3cc(Br)cn3)o2)cc1 -0.35%
C/C(=N\NC(=O)c1ccc(CSc2nc(C)cc(C)n2)cc1)C1CCCCC1 -4.86%
CCCCN(CC)C(=O)c1ccc2c(c1)OCO2 1.32%
CCC1CCc2c(sc(NC(C)=O)c2C#N)C1 (centres undefined) -7.48%
CC(=O)c1ccc2c(c1)c1ccccc1n2CC(C)C 0.3%
CC(=O)NC(Cc1ccccc1)C(=O)NC1CCN(c2ncccc2[N+](=O)[O-])CC1 (centres undefined) 1.47%
COCCNc1nc(N)c([N+](=O)[O-])c(NCCO)n1 -3.97%
CCN(CC)CCNCc1ccc(OCc2ccc(Cl)nc2)c(OC)c1 -2.95%
O=C(/C=C/NCc1ccc(F)cc1)c1ccccc1 -1.23%
CC(=O)Nc1ccc(S(=O)(=O)NC2(C(F)(F)F)C(=O)Nc3c2c(=O)[nH]c(=O)n3Cc2ccccc2)cc1 (centres undefined) -1.92%
CCc1ccc(C2C(C#N)=C(N)N(N(C)C)C3=C2C(=O)CCC3)s1 (centres undefined) -3.98%
COc1ccc(/C(C)=N/NC(=O)CCC(=O)Nc2ccc(Cl)cc2Cl)c(OC)c1 0.09%
COC(C(=O)Nc1ccc(C(C)=O)cc1)c1ccccc1 (centres undefined) -7.11%
COc1ccc(-c2csc3ncnc(Oc4ccc5c(C)cc(=O)oc5c4)c23)cc1 -2.34%
O=C(/C=C/c1cnc2ccccc2n1)NC1CCCCCC1 -9.71%
CCCc1nc(SCC(=O)Nc2ccc(S(=O)(=O)N(C)C)cc2)c2ccccc2n1 -8.66%
C/C(=N\NC(=O)Cc1ccc(F)cc1)c1ccc(F)cc1 -0.05%
Cc1ccccc1OCC(=O)Nc1nc(C)c(C(=O)N(C)C)s1 -2.14%
Cc1ccc(C(=O)/C=C/Nc2ccc(S(=O)(=O)Nc3onc(C)c3C)cc2)cc1 4.08%
O=C(NNC(=O)c1cc2c(s1)CCCC2)c1ccccc1 -4.32%
CC(=O)c1ccc(NC(=S)NC(=O)CC(C)C)cc1 -4.19%
O=C(CSc1nnc(-c2ccncc2)o1)NCc1ccc(Cl)cc1 -5.78%
NC1=C([N+](=O)[O-])C(c2ccccc2)C2=C(CCCC2=O)O1 (centres undefined) -3.95%
CCOC(=O)CNC(=O)/C=C/c1c(Cl)cccc1Cl -2.32%
Cc1ccc(N(Cc2cc3ccccc3[nH]c2=O)C(=O)c2cccs2)cc1 0.22%
Cc1nc(-c2ccccc2)cn2c1nc1ccccc12 -5.21%
O=C(Nc1ccccc1)/C(=C/c1ccc([N+](=O)[O-])cc1)NC(=O)c1ccccc1 -6.22%
CC(C)C(C)(C#N)NC(=O)CSc1nc2scc(-c3ccccc3)c2c(=O)[nH]1 (centres undefined) -2.01%
CCS(=O)(=O)N1Cc2ccccc2CC1C(=O)Nc1nc2ccc(F)cc2s1 (centres undefined) 7.2%

inhibition, active:
O=C(CN1CCSCC1)N/N=C/c1ccc(F)cc1F 117%
O=C1CCCC(O)=C1N=Nc1ccc2ncsc2c1 105% [artifact]
Cc1nnc(SCc2cc(=O)[nH]c(N3CCN(Cc4ccccc4)CC3)n2)s1 55.5%
